FAS-TE inh – blocks the thioesterase domain of human fatty acid synthase | AID 602261 | recombinant FAS-TE, OMFH fluorogenic substrate, fluorescence endpoint | P49327 | 0.67% of 360,000 active | inhibition, % at 15 µM;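 active = compounds whose normalised, plate-corrected inhibition of enzyme fluorescence in the single-dose primary screen is 50% or more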
ADAM17 inh – inhibitors of human ADAM17. AID 720648. recombinant ADAM17, EDANS/DABCYL FRET peptide cleavage. P78536. 0.83% of 370,000 active. inhibition, % at 6.95 µM;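 active = inhibition above the mean of compounds lying between control limits plus 3 SD, set per campaign, cut at about 8.5% in these data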
NR3A LBD binder – modulators (binders) of human NR3A ligand-binding domain; NR3A LBD differential scanning fluorimetry, Tm shift; 0% = protein alone, 100% = glycine-bound protein; Tm shift relative to glycine control, % at 25 µM; 2.5% of 340,000 active; AID 1259313;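 active = melting temperature shift of at least 10% of the positive control shift, at one fixed dose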
ADAM10 inh – inhibitors of human ADAM10; O14672; recombinant ADAM10, EDANS/DABCYL FRET peptide cleavage, 3 h; inhibition, % at 7 µM; 0.62% of 370,000 active;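 active = inhibition above a per-campaign cutoff equal to the mean of compounds falling between control-based bounds plus 3 SD, cut at about 20% in these data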
KLK7 zymogen act – activators of human kallikrein-7 zymogen; P49862; purified proKLK7, EDANS-DABCYL substrate fluorescence; 100% is mature enzyme control, 0% vehicle; activation, % at 7 µM; 0.9% of 370,000 active; AID 652039;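 active = activation above the mean of all tested compounds plus 3 SD, computed per campaign excluding outliers beyond control limits, cut at about 13% in these data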
Target sequence (P49862 whole entry, looked up): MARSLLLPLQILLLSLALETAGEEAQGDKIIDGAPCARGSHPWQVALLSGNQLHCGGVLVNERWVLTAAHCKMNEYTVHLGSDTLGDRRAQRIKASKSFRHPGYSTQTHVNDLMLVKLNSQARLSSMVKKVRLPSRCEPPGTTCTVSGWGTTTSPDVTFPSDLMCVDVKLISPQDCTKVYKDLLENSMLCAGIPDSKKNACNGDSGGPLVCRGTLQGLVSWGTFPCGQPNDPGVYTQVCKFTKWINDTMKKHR
ADAM10 confirm – human ADAM10 inhibition, confirmation; AID 743208; 1% of 2,100 active; ADAM10 QFRET peptide cleavage, EDANS fluorescence; inhibition, % at 6.95 µM; shares compounds with ADAM10 inh;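 active = inhibition above about 20% chosen separately for each screening run, limit read from the data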
ADAM17 ctr – counter-screen for ADAM10 exosite inhibitors: inhibitors of human ADAM17 | shares compounds with ADAM10 inh | ADAM17 QFRET peptide cleavage, EDANS fluorescence | inhibition, % at 6.95 µM | 0.5% of 2,100 active;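 active = mean triplicate inhibition above the solvent-only control wells' mean plus 3 SD, cut at about 12% in these data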
Numbers stand for hits; i = inactive; nt = no result given. In the library only some 4.6% were active in any assay of this set; here they are far more common.

SMILES	FAS-TE inh	ADAM17 inh	NR3A LBD binder	ADAM10 inh	KLK7 zymogen act	ADAM10 confirm	ADAM17 ctr
COc1ccc(C(=O)/C=C/c2ccccc2C(F)(F)F)cc1	i	i	i	19.9	i	i	i
COC(=O)[C@]1(CC(C)C)N[C@H](c2ccc(-c3cccc(Cl)c3)cc2)[C@@H]2C(=O)N(C)C(=O)[C@@H]21	i	i	i	23	i	i	i
O=C(O)c1ccc(NC(=O)c2cccc(NC(=O)c3cccs3)c2)cc1	i	nt	i	nt	nt	nt	nt
OCC1(Cc2ccccc2F)CCCN(CCc2ccccc2)C1 (stereo not given)	i	i	i	23	i	i	i
C=CCN1C(=O)[C@@H](CC(=O)NCc2cccc(C(F)(F)F)c2)[C@]2(C(=O)OCC)CCCCC/C=C/12	nt	i	nt	i	i	nt	nt
Cc1ccc(S(=O)(=O)Nc2ccc(N=Nc3ccc(O)cc3)cc2)cc1	i	i	14	22	i	i	i
NS(=O)(=O)c1ccc(NC(=S)NC(=O)/C=C/c2cccs2)cc1	i	i	i	i	i	nt	nt
COc1ccc(C(=O)O[C@@H]2CCC[C@@]3(C(=O)N(Cc4ccccc4)c4ccccc43)[C@H]2NC(=O)CCc2ccccc2)cc1OC	nt	i	nt	20.4	i	i	i
COc1ccc(CNC(=O)c2ccc(-c3ccc(F)c(F)c3)c3ccoc23)cc1OC	i	i	nt	21	i	i	i
O=C(Nc1ccc(N2CCCC2)cc1)c1ccc(Br)cc1	i	i	i	24.9	i	i	i
COc1ccc(-c2c(C#N)c(SCc3c(C)noc3C)nc3c2C(=O)CC(C)(C)C3)cc1	i	i	i	i	i	nt	nt
Cc1ccc(-c2nc(C)sc2CC(=O)OCC(=O)Nc2cccc([N+](=O)[O-])c2)cc1	i	i	i	i	i	nt	nt
Cc1ccc(C(=O)c2ccccc2C(=O)OCC(=O)Nc2cccc([N+](=O)[O-])c2)cc1	i	i	i	27	i	i	i
O=C(N/N=C/c1ccccc1F)C(=O)N1CCCCCC1	i	i	i	i	i	nt	nt
CC/C(=N\Nc1ccnc2cc(Cl)ccc12)c1ccc(O)cc1	i	i	i	i	i	nt	nt
Cc1ccc(C(=O)NNC(=S)NC(=O)c2ccccc2)cc1	i	i	i	23.5	i	i	i
CC(=NNC(=S)Nc1ccccc1)c1ccccn1	i	13.4	nt	26.0	i	47.5	42.6
Cc1ccc(C)c(S(=O)(=O)N(C)c2ccc(OC(=O)CN3C(=O)NC4(CCCC4)C3=O)cc2)c1	i	i	i	i	i	nt	nt
NC(=O)c1ccsc1NC(=O)CS(=O)(=O)c1ccccc1	i	i	i	84	i	i	i
COc1ccc(NC(=O)c2ccc(F)cc2)cc1S(=O)(=O)Nc1cc(C)ccc1Br	i	i	20.9	22.6	i	i	i
Clc1ccc2c(NCc3ccccn3)ccnc2c1	i	i	i	i	i	nt	nt
COc1cc(CNn2c(C)n[nH]c2=S)cc(Cl)c1OCc1ccccc1	i	i	i	28	i	i	i
S=C(NCc1ccco1)Nc1cccc(Cl)c1	i	i	i	i	i	nt	nt
O=c1c2cc(Br)ccc2[nH]c(=S)n1Cc1ccccn1	i	i	i	i	i	nt	nt
O=C(Nc1ccccc1N1CCCC1)c1ccccc1Cl	i	i	i	23.0	i	i	i
NC(=O)c1ccc(Nc2nnc(-c3ccc(O)cc3)c3ccccc23)cc1	i	i	i	i	i	nt	nt
Cc1ccc(-n2c(COc3ccccc3)nnc2SCC(=O)Nc2ccc3c(c2)OCO3)cc1	nt	i	nt	19.8	i	i	i
Cc1cccc(NC(=O)Nc2nc3ncccn3c2-c2ccc(F)cc2)c1	nt	i	nt	i	i	nt	nt

From PubChem BioAssay
